Insulin prom inh = TRM-6 insulin promoter activity inhibition. 0.9% of 130,000 active. inhibition, % at 2 µM. TRM-6 cells (human fetal islet line), insulin promoter-eGFP reporter, imaging; reporter expression induced with tamoxifen;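 active = inhibition above the mean plus 3 SD, with well images judged a real hit on visual review, cut at about 60% in these data, passing the limit was not always enough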
ROMK mod = modulates human ROMK potassium channel activity | Tet-inducible ROMK, thallium flux fluorescence; actives lie on both sides | B-score at 10 µM | P48048 | 2% of 130,000 active;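 active = signal ratio slope over the read window, or its plate-corrected B-score, at least 3 SD from the plate mean, either direction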;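 note: B-score of the F/F0 ratio slope over 7 to 12 s after thallium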
Target sequence (P48048 whole entry, looked up): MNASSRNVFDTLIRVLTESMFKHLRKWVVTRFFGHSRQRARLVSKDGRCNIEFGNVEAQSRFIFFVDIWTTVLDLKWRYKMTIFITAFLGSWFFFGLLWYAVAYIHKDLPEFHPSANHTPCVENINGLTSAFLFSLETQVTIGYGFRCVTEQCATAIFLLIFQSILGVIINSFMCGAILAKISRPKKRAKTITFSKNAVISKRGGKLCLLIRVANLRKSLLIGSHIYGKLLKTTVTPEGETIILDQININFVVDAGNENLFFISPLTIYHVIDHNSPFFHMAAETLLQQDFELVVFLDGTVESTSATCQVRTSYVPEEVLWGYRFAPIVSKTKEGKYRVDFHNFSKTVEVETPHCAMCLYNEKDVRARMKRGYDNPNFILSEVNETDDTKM
L major viab = inhibitors of Leishmania major promastigote growth. 9% of 200,000 active. inhibition, % at 10 µM. Leishmania major promastigotes, resazurin fluorescence viability; in the data active = inhibition above about 50%;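 note: promastigotes grown with compound for 44 hours at 28 °C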
Ins promoter up = MIN6 insulin promoter up-regulation; 0.3% of 190,000 active; AID 1625; z-score at 5 µM; MIN6 insulin promoter-GFP reporter, high-content imaging; stronger effect = higher value;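 active = z-score above 3 at 5 µM with at least 500 cells counted in the well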
WT yeast gro inh = growth inhibition of WT yeast, mitochondrial fusion screen. AID 1362. mitochondrial fusion phenotypic screen, WT strain. 2.1% of 190,000 active. inhibition, % at 10 µM; in the data active = inhibition above about 58%; tested in S. cerevisiae
Cl transport mod = modulators of human KCC2 chloride dependent transport. KCC2 cells, thallium flux FluoZin-2 fluorescence. Q9H2X9. B-score of Tl+ flux slope (higher = more flux/activation; lower = inhibition) at 10 µM. AID 1456. 2.2% of 190,000 active;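 active = thallium flux slope and its plate-corrected score both differing from the plate sample mean at a set confidence after two filtering rounds, in either direction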;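 note: slope of fluorescence scaled to starting intensity during 10 to 20 s after thallium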
A number is an active result; n = inactive; x = no result given. An excerpt weighted towards active compounds, which were near 12% of everything screened.

SMILES	Insulin prom inh	ROMK mod	L major viab	Ins promoter up	WT yeast gro inh	Cl transport mod
C=CCn1c(=O)c(C(=O)Nc2ccccc2C(=O)OCC)c(O)c2ccccc21	n	x	68.0	n	n	n
CCOC(=O)c1cnc2nc(COc3ccccc3)[nH]n2c1=O	n	n	n	n	x	n
CCC(C)(C)n1nnnc1C(c1ccncc1)N1CCC(Cc2ccccc2)CC1 (stereo not given)	n	n	91	n	n	n
CCn1nc(C)c(C2C(C#N)=C(N)Oc3n[nH]c(C)c32)c1C (stereo not given)	n	x	n	n	n	n
OCC1(Cc2ccc(Cl)cc2)CCN(Cc2ccc(Oc3ncccn3)cc2)CC1	x	n	n	x	n	n
Cc1cc(C)c2c(N)c(C(=O)Nc3ncc(C)s3)sc2n1	n	n	68	x	n	n
CCOc1ccc(CN(C)CC(=O)Nc2cccc(S(=O)(=O)N(C)c3ccccc3)c2)cc1	x	n	74	n	n	n
CC(=O)C(C(C)=O)c1c(Cl)c(O)c(O)c2c(C(=O)c3ccccc3)coc12	x	-3.4	n	n	n	-5.3
COc1cc(NC(=O)c2cccc(Cl)c2)ccc1NC(=O)c1cccs1	n	n	n	x	n	n
COc1cc(NC(=O)C2=C(N3CCOCC3)/C(=C/c3ccc(Cl)cc3)CC2)cc(OC)c1OC	x	x	n	n	n	n
N#C/C(=C\c1ccc(OCC(N)=O)cc1)c1ccccc1	n	x	58	n	n	n
O=C(NNC(=O)c1ccccc1Cl)c1ccco1	x	x	x	n	x	n
COc1ccc(NC(=O)c2oc3ccccc3c2NC(=O)c2ccc3c(c2)OCO3)cc1	n	x	100	n	n	x
Cc1ccc(C(C[N+](=O)[O-])c2c(-c3ccccc3O)[nH][nH]c2=O)cc1 (stereo not given)	x	n	100	n	n	n
COc1ccc(NC(=O)C2CC(=O)N(C(C)C)C2)cc1 (stereo not given)	x	n	n	n	n	n
Cc1ccc2nc(N(CCCN(C)C)C(=O)c3ccc(Br)s3)sc2c1	n	n	n	n	90	n
Cc1cccc2nc(CSc3nnnn3-c3ccccc3)cn12	n	x	n	n	n	n
O=C1/C(=N/n2cnnc2)c2ccccc2N1Cc1ccccc1	x	n	85	n	n	n
Cc1oc(-c2ccccc2F)nc1CN1CCC(C(=O)NCc2ccco2)CC1	x	n	n	n	n	n
O=C1OC(c2ccccc2)/C(=C(/O)c2ccc(Cl)cc2)C1=O (stereo not given)	75	n	n	x	n	n
COc1ccc(N2C3=[N+](CCCC3)CC2(C)O)cc1 (stereo not given)	x	x	x	n	n	x
C=CCn1c(SCC(=O)NNC(=O)Nc2cccc(Cl)c2)nnc1-c1ccccc1	x	n	x	n	x	n
CC(C)(C)c1nnc(NC(=O)c2cc(-c3ccccc3)nc3ccccc23)s1	n	x	n	n	n	n
Cc1cc(C)c(Cn2cnc(-c3ccc([N+](=O)[O-])cc3)c2)c(C)c1	x	x	n	n	60	x
CN1CCN(c2ccc(Cl)cc2NC(=O)/C=C/c2ccc(F)cc2)CC1	x	n	94	n	83	n
SMILES	Insulin prom inh	ROMK mod	L major viab	Ins promoter up	WT yeast gro inh	Cl transport mod
Cc1ccc(-n2c(SCc3cn4ccsc4n3)nc3ccccc3c2=O)cc1	n	x	85.0	n	n	x
N=c1c(C(=O)NCc2ccc(F)cc2)cc2c(=O)n3ccccc3nc2n1CCCN1CCOCC1	n	n	60	x	n	n
COc1cc(C(C(=O)NC2CCCC2)N(C(=O)Cc2cccs2)C2CC2)cc(OC)c1OC (stereo not given)	x	n	n	n	n	n
CCOc1cc(/C=C2\SC(=Nc3ccccc3)N(c3ccccc3)C2=O)ccc1OCC(=O)O	n	n	n	n	n	n
CCCN(CCC)C(=O)/C=C/c1cccc([N+](=O)[O-])c1	x	x	x	n	x	n
COCCNC(=O)C(c1cccs1)N(C(=O)Cn1nnc2ccccc21)c1ccc2c(c1)OCO2 (stereo not given)	x	x	n	n	n	n
COc1ccc(N2CCN(C(c3cccs3)c3nnnn3C3CCCC3)CC2)cc1 (stereo not given)	n	x	n	n	n	n
Cc1cc(C(=O)CSc2nncs2)c(C)n1Cc1ccco1	x	n	n	n	n	n
O=c1c2ccccc2c(C=Nc2ccccc2O)c(O)n1-c1nccs1	x	x	x	4.3	x	n
COc1cc(S(=O)(=O)Nc2c(C)cc(C)cc2C)ccc1Cl	n	n	n	n	n	n
CC(C)(CC(=O)N1CCN(c2ccc(Cl)cc2)CC1)CC1=NS(=O)(=O)c2ccccc2N1	n	x	n	n	n	n
